{"source": "paper PMC8384837", "about": "“Expanding the binding specificity for RNA recognition by a PUF domain”", "experiment_in_all_cases": "yeast three-hybrid, YBZ-1, SC-Leu-His + 0.5 mM 3-AT, 4 days", "details_in_all_cases": "tags: N-Gal4 AD-HA kept; label: inside an RPR1-promoter hybrid RNA with tandem MS2 sites; ssRNA", "key": {"PUM1 PUF domain R7-LFD": {"target": "PUM1 PUF domain R7-LFD (Homo sapiens, UniProt Q14671 828-1176, S1079L;N1080F;E1083D)", "method_in_brief": "(§1)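 Pumilio-1 PUF domain libraries, randomized at the three base-contacting residues of each repeat, were co-expressed with matching RNA elements from a centromeric plasmid in strain YBZ-1, which carries a LexA–MS2 coat fusion and a HIS3 reporter. Transformants grew for four days on SC-Leu (input) or on SC-Leu-His + 0.5 mM 3-AT (selection), and the repeat regions were PCR-amplified and Illumina-sequenced. The interaction score is the log change in variant frequency from input to selection. That logarithm is base 2, with a pseudocount of 1 where a variant was absent.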"}, "PUM1 PUF domain R5-WGF": {"target": "PUM1 PUF domain R5-WGF (Homo sapiens, UniProt Q14671 828-1176, C1007W;R1008G;Q1011F)", "method_in_brief": "as §1"}, "PUM1 PUF domain R6-WWA": {"target": "T1, PUM1 PUF domain R6-WWA (Homo sapiens, UniProt Q14671 828-1176, N1043W;Y1044W;Q1047A)", "T1 sequence": "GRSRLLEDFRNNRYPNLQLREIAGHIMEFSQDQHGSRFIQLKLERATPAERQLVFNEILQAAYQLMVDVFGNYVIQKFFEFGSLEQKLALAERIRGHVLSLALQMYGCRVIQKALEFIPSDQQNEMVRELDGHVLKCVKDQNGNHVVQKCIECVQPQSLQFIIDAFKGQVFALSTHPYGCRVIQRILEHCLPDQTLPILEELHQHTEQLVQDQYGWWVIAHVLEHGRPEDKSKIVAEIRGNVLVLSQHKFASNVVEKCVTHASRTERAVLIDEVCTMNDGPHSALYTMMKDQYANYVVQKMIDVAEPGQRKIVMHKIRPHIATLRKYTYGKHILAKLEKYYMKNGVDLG", "method_in_brief": "as §1"}, "PUM1 PUF domain R5-DWM": {"target": "PUM1 PUF domain R5-DWM (Homo sapiens, UniProt Q14671 828-1176, C1007D;R1008W;Q1011M)", "method_in_brief": "as §1"}, "PUM1 PUF domain R8-RWH": {"target": "PUM1 PUF domain R8-RWH (Homo sapiens, UniProt Q14671 828-1176, N1122R;Y1123W;Q1126H)", "method_in_brief": "as §1"}, "PUM1 PUF domain R3-VYY": {"target": "PUM1 PUF domain R3-VYY (Homo sapiens, UniProt Q14671 828-1176, C935V;R936Y;Q939Y)", "method_in_brief": "as §1"}, "PUM1 PUF domain R3-QPG": {"target": "PUM1 PUF domain R3-QPG (Homo sapiens, UniProt Q14671 828-1176, C935Q;R936P;Q939G)", "method_in_brief": "as §1"}, "PUM1 PUF domain R4-DHN": {"target": "PUM1 PUF domain R4-DHN (Homo sapiens, UniProt Q14671 828-1176, N971D;Q975N)", "method_in_brief": "as §1"}, "PUM1 PUF domain R4-WGD": {"target": "PUM1 PUF domain R4-WGD (Homo sapiens, UniProt Q14671 828-1176, N971W;H972G;Q975D)", "method_in_brief": "as §1"}, "PUM1 PUF domain R5-QCR": {"target": "PUM1 PUF domain R5-QCR (Homo sapiens, UniProt Q14671 828-1176, C1007Q;R1008C;Q1011R)", "method_in_brief": "as §1"}}}
{"sequence": "GGCUAGAACUAGUGGAUCCCCCGGCGCCCGGCGGCUCGAGCCCGGGUAAGUUUAAAUAGUCUGCAUGCCGCCGGGCGCCAUGCCUGCAGGUCGACUCUAGAAAACAUG", "values": [{"measurement": "binding signal", "setting": "PUM1 PUF domain R7-LFD", "result": "2.92 log2 enrichment (interaction score)"}]}
{"sequence": "GGCUAGAACUAGUGGAUCCCCCGGCGCCCGGCGGCUCGAGCCCGGGUAAGUGUGAAUAGUCUGCAUGCCGCCGGGCGCCAUGCCUGCAGGUCGACUCUAGAAAACAUG", "values": [{"measurement": "binding signal", "setting": "PUM1 PUF domain R5-WGF", "result": "4.79 log2 enrichment (interaction score)"}]}
{"sequence": "GGCUAGAACUAGUGGAUCCCCCGGCGCCCGGCGGCUCGAGCCCGGGUAAGUGUAAAUAGUCUGCAUGCCGCCGGGCGCCAUGCCUGCAGGUCGACUCUAGAAAACAUG", "values": [{"measurement": "binding signal", "setting": "PUM1 PUF domain R6-WWA", "result": "4.79 log2 enrichment (interaction score)"}, {"measurement": "binding signal", "setting": "PUM1 PUF domain R5-DWM", "result": "2.57 log2 enrichment (interaction score)"}, {"measurement": "binding signal", "setting": "PUM1 PUF domain R8-RWH", "result": "4.7 log2 enrichment (interaction score)"}]}
{"sequence": "GGCUAGAACUAGUGGAUCCCCCGGCGCCCGGCGGCUCGAGCCCGGGUAAGUGAAAAUAGUCUGCAUGCCGCCGGGCGCCAUGCCUGCAGGUCGACUCUAGAAAACAUG", "values": [{"measurement": "binding signal", "setting": "PUM1 PUF domain R6-WWA", "result": "2.47 log2 enrichment (interaction score)"}]}
{"sequence": "GGCUAGAACUAGUGGAUCCCCCGGCGCCCGGCGGCUCGAGCCCGGGUAAGUGUAAUUAGUCUGCAUGCCGCCGGGCGCCAUGCCUGCAGGUCGACUCUAGAAAACAUG", "values": [{"measurement": "binding signal", "setting": "PUM1 PUF domain R3-VYY", "result": "5.47 log2 enrichment (interaction score)"}, {"measurement": "binding signal", "setting": "PUM1 PUF domain R3-QPG", "result": "3.7 log2 enrichment (interaction score)"}]}
{"sequence": "GGCUAGAACUAGUGGAUCCCCCGGCGCCCGGCGGCUCGAGCCCGGGUAAGUGUAUAUAGUCUGCAUGCCGCCGGGCGCCAUGCCUGCAGGUCGACUCUAGAAAACAUG", "values": [{"measurement": "binding signal", "setting": "PUM1 PUF domain R4-DHN", "result": "4.74 log2 enrichment (interaction score)"}, {"measurement": "binding signal", "setting": "PUM1 PUF domain R4-WGD", "result": "4.21 log2 enrichment (interaction score)"}]}
{"sequence": "GGCUAGAACUAGUGGAUCCCCCGGCGCCCGGCGGCUCGAGCCCGGGUAAGUGUACAUAGUCUGCAUGCCGCCGGGCGCCAUGCCUGCAGGUCGACUCUAGAAAACAUG", "values": [{"measurement": "binding signal", "setting": "PUM1 PUF domain R4-DHN", "result": "2.6 log2 enrichment (interaction score)"}]}
{"sequence": "GGCUAGAACUAGUGGAUCCCCCGGCGCCCGGCGGCUCGAGCCCGGGUAAGUGUUAAUAGUCUGCAUGCCGCCGGGCGCCAUGCCUGCAGGUCGACUCUAGAAAACAUG", "values": [{"measurement": "binding signal", "setting": "PUM1 PUF domain R5-QCR", "result": "3.91 log2 enrichment (interaction score)"}]}
{"sequence": "GGCUAGAACUAGUGGAUCCCCCGGCGCCCGGCGGCUCGAGCCCGGGUAAGUGUCAAUAGUCUGCAUGCCGCCGGGCGCCAUGCCUGCAGGUCGACUCUAGAAAACAUG", "values": [{"measurement": "binding signal", "setting": "PUM1 PUF domain R5-QCR", "result": "4.97 log2 enrichment (interaction score)"}]}
{"sequence": "GGCUAGAACUAGUGGAUCCCCCGGCGCCCGGCGGCUCGAGCCCGGGUAAGCGUAAAUAGUCUGCAUGCCGCCGGGCGCCAUGCCUGCAGGUCGACUCUAGAAAACAUG", "values": [{"measurement": "binding signal", "setting": "PUM1 PUF domain R8-RWH", "result": "5.97 log2 enrichment (interaction score)"}]}
